From the supplement of paper PMC6992640

System: WHIM2 (cells of a triple-negative basal-like breast cancer xenograft)
Assay: cell viability of combination (% of vehicle); higher = less cytotoxic
Conditions: 1 µM; 72 h; partner dose: 10 nM
Method: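 PDX cells were treated for 72 h with each drug at 1 µM plus afatinib (10 nM; 1 µM for WHIM30). Luciferase viability is expressed as percent of vehicle.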

SMILES | cell viability of combination
Cc1cc(C(C#N)c2ccc(Cl)cc2)c(Cl)cc1NC(=O)c1cc(I)cc(I)c1[O-].[Na+] (stereo not given) [Closantel Sodium] + CN(C)C/C=C/C(=O)Nc1cc2c(Nc3ccc(F)c(Cl)c3)ncnc2cc1O[C@H]1CCOC1 [Afatinib] | 49.1
CCCCCCCCCCCCCCCC[n+]1ccccc1.[Cl-] [Cetylpyridinium Chloride] + CN(C)C/C=C/C(=O)Nc1cc2c(Nc3ccc(F)c(Cl)c3)ncnc2cc1O[C@H]1CCOC1 [Afatinib] | 32.2
Cc1cc(C(C#N)c2ccc(Cl)cc2)c(Cl)cc1NC(=O)c1cc(I)cc(I)c1O (stereo not given) [Closantel] + CN(C)C/C=C/C(=O)Nc1cc2c(Nc3ccc(F)c(Cl)c3)ncnc2cc1O[C@H]1CCOC1 [Afatinib] | 47
CCCCCCCCCCCC[N+](C)(C)CCOc1ccccc1.[Br-] [Domiphen Bromide] + CN(C)C/C=C/C(=O)Nc1cc2c(Nc3ccc(F)c(Cl)c3)ncnc2cc1O[C@H]1CCOC1 [Afatinib] | 41.6
CCCCCCCCCCCCCCCC[N+](C)(C)C.[Br-] [Cetrimonium Bromide (CTAB)] + CN(C)C/C=C/C(=O)Nc1cc2c(Nc3ccc(F)c(Cl)c3)ncnc2cc1O[C@H]1CCOC1 [Afatinib] | 38
